Source: PubChem
Most compounds without a hit are left out; they make up all but 3.9% or so of the library.
VHR inh abs: VHR1 phosphatase inhibitors, primary screen, biochemical, absorbance, uHTS; recombinant VHR phosphatase, pNPP absorbance; inhibition, % at 13.3 µM; actives 0.52% (n = 290,000); in the data active means inhibition above about 50%
Target sequence (P51452 whole entry, looked up): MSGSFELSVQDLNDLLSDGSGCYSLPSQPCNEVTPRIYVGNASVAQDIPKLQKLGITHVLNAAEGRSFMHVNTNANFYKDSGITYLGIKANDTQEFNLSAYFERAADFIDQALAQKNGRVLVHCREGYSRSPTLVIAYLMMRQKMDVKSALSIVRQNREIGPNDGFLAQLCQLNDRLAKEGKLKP
BoNT A protease: BoNT/A light chain protease inhibitors, primary screen, biochemical, flow cytometry, MLPCN library | Botulinum neurotoxin type A light chain protease (Clostridium botulinum A str. ATCC 3502) | multiplex microsphere protease substrate cleavage | inhibition, % at 10 µM | actives 0.17% (n = 360,000) | AID 588499, 2011; further: plate controls were buffer without enzyme for full effect and enzyme alone for no effect
Bead autofluor: compound fluorescence in toxin protease inhibitor counterscreen | compound autofluorescence counterscreen, microsphere flow cytometry; hits give high values | fluorescence intensity (test concentration not listed) | actives 3.1% (n = 360,000); in the data active means fluorescence intensity above about 16000; inconclusive means no clear call, values can overlap the other calls
SARS 3CLpro inh: SARS-CoV 3CLpro protease inhibitors, primary screen, biochemical, quenched FRET; Replicase polyprotein 1ab (Severe acute respiratory syndrome coronavirus), P0C6X7; recombinant SARS-CoV 3CLpro, quenched FRET peptide cleavage; inhibition, % at 6 µM; actives 0.14% (n = 290,000); in the data active means inhibition above about 12%
BoNT-F LC inh: BoNT/F light chain protease inhibitors, primary screen, biochemical, flow cytometry, MLPCN library. Multiplex microsphere protease cleavage assay. Botulinum neurotoxin type F light chain protease (Clostridium botulinum). actives 0.22% (n = 360,000). inhibition, % at 10 µM; in the data active means inhibition above about 35%, passing the limit was not always enough; inconclusive means no clear call, values can overlap the other calls; further: plate controls were buffer without enzyme for full effect and enzyme alone for no effect
Anthrax LF prot: Bacillus anthracis LF protease inhibitors, primary screen, biochemical, multiplex microsphere, MLPCN library; Lethal factor (Bacillus anthracis), P15917; actives 0.12% (n = 360,000); multiplex microsphere protease cleavage assay; inhibition, % at 10 µM; further: plate controls were buffer without enzyme for full effect and enzyme alone for no effect
* = called active by the depositor; ? = inconclusive; nt = not tested or not shown; ! = not confirmed by another sample. Unless noted, no stated cut-off is given here; in the data, active means inhibition above about 30%; inconclusive means no clear call, values can overlap the other calls; inactive means below that.

SMILES | VHR inh abs | BoNT A protease | Bead autofluor | SARS 3CLpro inh | BoNT-F LC inh | Anthrax LF prot
CC1CCN(C(=O)N2c3ccccc3Sc3ccccc32)CC1 | 7.6 | -2.3 | 5189 | 3.6 | -34.4 | -2.2
O=C(C1=C(O)C(=O)N(CCN2CCOCC2)C1c1cccnc1)c1cc2ccccc2o1 (stereo not drawn) | -10.7 | -1.0 | 19706* | 3.3 | -4.0 | -2.9
Cc1ccc(CN(C)C(=O)COc2ccc(S(=O)(=O)N3CCCC3)cc2[N+](=O)[O-])c(C)c1 | nt | 1.1 | 5495 | nt | 14.2 | 5.6
COc1ccc(/C=C/C(=O)NCC(=O)N/N=C(/C)c2ccc(Cl)cc2)cc1 | -20.3 | 1.3 | 4278 | 2.7 | 2.1 | -0.9
Cc1ccc2c3c(cccc13)-c1ccccc1C2=O | 20.8 | 73.9* | 6102 | 1.9 | 28.1 | 43.7*
Cc1cccc(NC(=S)N(CCN(C)C)C(C)c2ccccn2)c1 (stereo not drawn) | 10.8 | 0.7 | 22805* | 3.8 | -1.6 | -1.5
CCOC(=O)c1c(-n2c(C)cc(C=O)c2C)sc2c1CCCC2 | 11.7 | -0.1 | 22089* | -1.4 | -0.2 | -3.5
O=C(NCCCN1CCCCC1)c1ccc(CS(=O)c2ccc(F)cc2)o1 (stereo not drawn) | 52.5* | -1.7 | 5955 | -4.8 | -8.9 | 1.5
COc1cc(Br)cc2cc(C(=O)NCC3CCCO3)c(=O)oc12 (stereo not drawn) | 21.9 | ? | 22610* | 1.9 | -2.6 | -1.1
CCc1ccc(NC(=O)c2ccnc(C(C)(C)C)c2)cc1 | 33.8 | -1.1 | 24202* | -2.5 | -2.4 | -1.5
COC(=O)[C@@]1(C(C)C)N=C(c2cc(OC)c(OC)c(OC)c2)[C@]2(O1)C(=O)Nc1ccccc12 | nt | -0.5 | 5878 | nt | 1.1 | 3.4
N#Cc1c(-c2ccco2)nc(SCc2ccc(F)cc2)[nH]c1=O | 5.6 | -0.2 | 5825 | -2.7 | -0.5 | -8.9
NNC(=O)C=C1CCN(c2ncc(C(F)(F)F)cc2Cl)CC1 | -14.5 | 1.5 | 20786* | -0.7 | 1.7 | -7.7
CCn1nc(NC(=O)c2ccco2)c2cc3ccccc3nc21 | 25.3 | 0.1 | 16504* | -4.3 | -2.5 | -0.4
C=Cc1ccc(CN2CCCN(Cc3ccc(F)cc3)S2(=O)=O)cc1 | -15.2 | 0.2 | 4100 | -0.9 | 44.9* | -5.8
CCOc1ccc(-n2c(COc3ccccc3)nnc2SCC(N)=O)cc1 | 18.2 | 0.3 | 4263 | 1.6 | 2.9 | -2.6
CC1(c2ccccc2Br)NC(=O)N(CC(=O)NC2CCCCC2)C1=O (stereo not drawn) | nt | 2.1 | 7746 | nt | -0.2 | -8.3
Cn1cnc(C(=O)NCc2ccc(CNC(=O)OC(C)(C)C)cc2)c1C(=O)NCc1ccc(CNC(=O)OC(C)(C)C)cc1 | nt | -0.6 | 3787 | nt | -12.3 | 4.2
CC(C)=CC(=O)NCc1c(Cl)cccc1-n1cccc1 | 22.4 | -2.1 | 24294* | -4.2 | -4.2 | -0.6
CCOc1ccc(C2=Nc3ccc(Br)cc3C(c3ccc(N4CCOCC4)cc3)=NN2)cc1 | -18.5 | -0.2 | 2161 | 0.7 | -5.7 | -1.4
COc1ccc(Oc2cn[nH]c2-c2ccc(O)cc2O)cc1 | 14.5 | 0.6 | 2561 | -2.1 | 2.5 | 1.4
CCOc1ccc(NS(=O)(=O)c2ccc(C(=O)NCc3cccnc3)cc2)cc1 | nt | 5.8 | ? | nt | 7.8 | 4.6
CC(NC(=O)c1sc2ccccc2c1Cl)C1CCCO1 (stereo not drawn) | 4.7 | -0.3 | 2577 | 5.0 | 5.4 | 1.1
O=C(Nc1ccccc1N1CCCCC1)c1ccc(N2C(=O)c3ccccc3C2=O)cc1 | 6.4 | 0.4 | 16910* | 3.2 | -1.3 | -1.6
CCc1ccc(CN(C(=O)c2cc3ccccc3oc2=O)C2CCS(=O)(=O)C2)cc1 (stereo not drawn) | 9.5 | 2.1 | 8689 | 0.7 | -3.4 | 0.2
SMILES | VHR inh abs | BoNT A protease | Bead autofluor | SARS 3CLpro inh | BoNT-F LC inh | Anthrax LF prot
Cc1sc2ncnc(N3CCC(C(=O)NNC(=O)COc4ccccc4Cl)CC3)c2c1C | nt | 0.0 | 4971 | nt | 3.2 | 2.3
CS(=O)(=O)N(Cc1ccccc1)c1ccc(C(=O)NCc2cccnc2)cc1 | -20.6 | -0.5 | 4213 | 6.8 | 0.0 | -0.7
Cn1sc(NC(=O)c2ccc(Cl)cc2)nc1=O | -7.7 | 0.1 | 9060 | 7.9 | -7.2 | -5.6
Oc1ccc(C2N=C(c3ccccc3)NC(c3ccccc3)=N2)cc1 | 19.9 | -1.3 | 10069 | -0.1 | -1.5 | 0.2
c1ccc(OCCSc2nnnn2-c2ccccc2)cc1 | 11.3 | -0.2 | 3295 | 2.5 | 3.0 | -7.5
Cc1ccc2c(c1)NC(=O)C(CC(=O)NCCCN1CCCCC1C)O2 (stereo not drawn) | 16.6 | -1.0 | 4770 | -1.1 | -14.6 | 0.8
N#CC1=C(Nc2ccc(Br)cc2)CCC1 | 4.6 | -2.1 | 16939* | -5.4 | -10.5 | -4.7
O=C(CCCn1c(SCC(=O)Nc2ccccc2Cl)nc2ccccc2c1=O)NCC1CCCO1 (stereo not drawn) | -0.7 | -1.5 | 4850 | 3.5 | -8.8 | -2.1
CCc1ccc(OC(=O)c2cccnc2)cc1 | -4.7 | -3.1 | 3031 | 1.7 | -5.8 | 36.6*
COc1ccc(/C=N/NC(=O)C2CCN(c3ncc(C(F)(F)F)cc3Cl)CC2)cc1 | 28.7 | ? | 22271* | 2.0 | -1.2 | -1.5
O=C1/C(=C/c2cccs2)SC(=S)N1c1cccc(O)c1 | -2.8 | -0.5 | 4052 | 7.7 | 1.6 | -3.7
CN1CCN(/C=N/C2=C(C#N)C(c3ccccc3)C3=C(CC(C)(C)CC3=O)O2)CC1 (stereo not drawn) | 10.6 | -1.4 | 22390* | -1.1 | -4.3 | -2.4
CCc1ccc(C(=O)CSc2n[nH]c(C)n2)cc1 | 3.4 | -0.6 | 21979* | 2.1 | -2.2 | -3.0
Cn1nc(C(F)(F)F)c(C(=O)Nc2ccc(F)cc2F)c1Sc1ccc(C(F)(F)F)cc1 | 26.9 | 1.5 | 22356* | -0.8 | 1.8 | -1.1
Cc1sc(NC(=O)c2ccco2)c(C(c2ccncc2)N2CCOCC2)c1C (stereo not drawn) | 23.5 | 3.4 | 18732* | -2.6 | 1.9 | -1.6
CCCCOCCCNC(=O)N[C@@H](CCSC)C(=O)OC | 7.0 | -0.7 | 10533 | -1.6 | -9.9 | 1.2
CCN1CCN(Cc2c(O)ccc3c2O/C(=C\C=C\c2ccccc2)C3=O)CC1 | 10.4 | 35.3* | 2071 | -2.0 | 4.7 | 11.9
Cc1ccc(-c2nc3sc4c(N)ncnc4c3c3c2CCCC3)cc1 | 32.3 | -0.3 | 22379* | -1.0 | 0.7 | -2.4
CCC1=C(OC(=O)N(CC)CC)N2C(=O)OC(=NCC3CC3)[C@]2(Cc2ccccc2)[C@H]2C1=CC[C@H]1C(=O)N(c3ccccc3)C(=O)[C@H]12 | 26.3 | -0.3 | 4084 | nt | -7.2 | -1.1
CCOC(=O)C1CCN(C(=O)CSc2nc3ncccc3[nH]2)CC1 | -25.6 | 1.1 | 5275 | -4.9 | 3.7 | -1.6
